Screening data as filed in PubChem BioAssay.
KKLEB cytotox: cytotoxicity in KKLEB CF airway cells, primary screen, cytotoxicity control for CF NF-kB inhibitor project, cell-based, uHTS, fluorescence assay plates | activity change (cytotoxicity), % at 5 µM | AID 602141, 2011 | KKLEB CF airway cells viability, ATPlite luminescence, overnight; active compounds read low; cells stimulated with P. aeruginosa culture filtrate | 0.36% of 360,000 active;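 active = corrected activity change at or below -50% at 5 µM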
Peg3 prom inh: Peg3 promoter-driven luciferase inhibitors, primary screen, cell-based, HeLa, luciferase luminescence. HeLa PEG-Prom luciferase reporter, overnight. inhibition, % at 20 µM. 1.7% of 360,000 active;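 active = inhibition of at least 50% at 20 µM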
Shn3 inh set2: reduction of Shn3 3'UTR firefly luciferase signal, primary screen, Schnurri-3 inhibitor project, cell-based, Clone20 osteoblasts, set 2 | Clone20 osteoblast Shn3 3'UTR firefly luciferase, 24 h | inhibition, % at 12.5 µM | 0.52% of 360,000 active;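 active = mean inhibition of at least 75% with every replicate also reaching 75%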;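 note: 0% = median of neutral control wells and 100% = pilot-screen positive control compound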
HIF-2a block: HIF-2a reporter inhibitors, primary screen, luminescence, 786-0 RCC cells; 786-0 RCC cells HIF-2a reporter, luciferase luminescence, overnight; 0.72% of 360,000 active; inhibition, % at 18.8 µM;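 active = inhibition of the luminescence signal of 40% or more relative to plate controls, in a single-dose primary screen at 18.75 µM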
CF NFkB inh: inhibitors of PAF-induced NF-kB signaling, primary screen, cell-based, GFP fluorescence, uHTS; KKLEB NF-kB-GFP reporter, GFP fluorescence overnight; inhibition, % at 5 µM; 0.86% of 360,000 active; AID 588850, 2011;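 active = at least 50% inhibition at 5 µM, scaled per plate between neutral and stimulator controls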;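 note: PAF is a Pseudomonas aeruginosa culture filtrate used as stimulus; plate controls were PAF-stimulated DMSO wells for no effect and unstimulated DMSO wells for full effect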
MITF TRPM1 inh: inhibitors of MITF-dependent TRPM1 promoter reporter, primary screen, cell-based, SK-MEL-5, single point, luciferase | inhibition, % at 12.5 µM | SK-MEL-5 TRPM1 promoter luciferase, 24 h | 0.83% of 330,000 active;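 active = mean inhibition across replicates of 60% or more, whatever share of single replicates reaches that level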
Active calls of the source: *. The list is not random: actives were taken first. Their share in the collection is about 2.7%.

CCC(C)C(=O)Nc1nc(C)c(-c2csc(Nc3ccccc3OC)n2)s1 (configuration not stated) was read as KKLEB cytotox 5, Peg3 prom inh -4, Shn3 inh set2 45, HIF-2a block 18, CF NFkB inh 11 and MITF TRPM1 inh -2.
Screening COc1cc(C)c(C)cc1S(=O)(=O)NC1CC(C)(C)NC(C)(C)C1 returned KKLEB cytotox 1, Peg3 prom inh -2, Shn3 inh set2 0, HIF-2a block 21, CF NFkB inh -1 and MITF TRPM1 inh 0.
For CCCc1cc(=O)[nH]c(SCCc2ccccc2)n1 the results were KKLEB cytotox -16, Peg3 prom inh 15, Shn3 inh set2 -23, HIF-2a block -15, CF NFkB inh 24 and MITF TRPM1 inh 2.
Screening O=C1C(=O)c2cccnc2-c2ncccc21 returned KKLEB cytotox -83*, Peg3 prom inh 102*, Shn3 inh set2 95*, HIF-2a block 90* and CF NFkB inh 90*.
Screening O=S(=O)(Nc1nccs1)c1ccc(NS(=O)(=O)c2c(F)cc(F)c(Cl)c2F)cc1 returned KKLEB cytotox 13, Peg3 prom inh 4, Shn3 inh set2 0, HIF-2a block 5, CF NFkB inh 15 and MITF TRPM1 inh -10.
For O=C1CCc2cc(S(=O)(=O)NC3CCCCC3)ccc2N1 the results were KKLEB cytotox -2, Peg3 prom inh 103*, Shn3 inh set2 0, HIF-2a block 8, CF NFkB inh -13 and MITF TRPM1 inh -8.
Screening CCN(CC)CCNC(=O)c1c(C)n(-c2ccccc2)c2cc(Br)c(OC)cc12 returned KKLEB cytotox -16, Peg3 prom inh 65*, Shn3 inh set2 4, HIF-2a block 22, CF NFkB inh 16 and MITF TRPM1 inh 74*.
`COc1ccccc1-c1c(-c2ccc(O)cc2O)n[nH]c1C(F)(F)F` gave KKLEB cytotox 7, Peg3 prom inh 13, Shn3 inh set2 91*, HIF-2a block 10, CF NFkB inh -21 and MITF TRPM1 inh 13.
For CCOc1ccc(N(CC(=O)N2CCCC2)S(=O)(=O)c2ccc(Cl)cc2)cc1 the results were KKLEB cytotox -3, Peg3 prom inh 17, Shn3 inh set2 -4, HIF-2a block -1, CF NFkB inh 20 and MITF TRPM1 inh -8.
COc1ccc(CN2C(=O)CN(S(C)(=O)=O)CC2(C)C(=O)Nc2ccc3c(c2)OCCO3)cc1OC (configuration not stated) was read as HIF-2a block 4.
Screening O=C1c2cc(F)ccc2-n2c1nc1ccccc1c2=O returned KKLEB cytotox -27, Peg3 prom inh 8, Shn3 inh set2 59, HIF-2a block -30, CF NFkB inh 83* and MITF TRPM1 inh 98*.
For COc1ccc(-c2csc(/C(C#N)=C\c3ccc(OC)c([N+](=O)[O-])c3)n2)cc1 the results were KKLEB cytotox -13, Peg3 prom inh 6, Shn3 inh set2 11, HIF-2a block 1, CF NFkB inh -15 and MITF TRPM1 inh -8.
For CS(=O)(=O)N(Cc1nc(-c2ccc(F)cc2)no1)c1ccccc1Cl the results were KKLEB cytotox 2, Peg3 prom inh -5, Shn3 inh set2 15, HIF-2a block -1, CF NFkB inh 3 and MITF TRPM1 inh -1.
`COC(=O)CSC1=C(C#N)C(=O)NC(c2ccccc2)S1` (configuration not stated) gave KKLEB cytotox 5, Peg3 prom inh 84*, Shn3 inh set2 7, HIF-2a block 18, CF NFkB inh -34 and MITF TRPM1 inh 74*.
Screening COc1ccc(CCn2c(=S)[nH]c3cc(C(=O)NCc4ccco4)ccc3c2=O)cc1OC returned KKLEB cytotox -10, Peg3 prom inh 51*, Shn3 inh set2 65, HIF-2a block 17, CF NFkB inh 12 and MITF TRPM1 inh 91*.
CCN(CC)c1ccc(/C=C(\C#N)c2ccccn2)cc1 was read as KKLEB cytotox -50*, Peg3 prom inh 0, Shn3 inh set2 35, HIF-2a block -59, CF NFkB inh -11 and MITF TRPM1 inh -25.
For CCN1CCN(Cc2ccc(NC(=O)c3ccc(C)c(NC(=O)c4cncc(-c5cccs5)c4)c3)cc2C(F)(F)F)CC1 the results were KKLEB cytotox -85*, Peg3 prom inh 99*, Shn3 inh set2 88*, HIF-2a block 48*, CF NFkB inh 80* and MITF TRPM1 inh 97*.
Screening c1ccc(OCCNc2ccn3nc(-c4ccco4)cc3n2)cc1 returned KKLEB cytotox -12, Peg3 prom inh -207, Shn3 inh set2 -31, HIF-2a block -255 and CF NFkB inh 7.
`CC(C)NC(=O)NC(=O)COC(=O)CCCSc1nc2ccccc2s1` gave KKLEB cytotox 14, Peg3 prom inh -1, Shn3 inh set2 -3, HIF-2a block 13, CF NFkB inh 9 and MITF TRPM1 inh 0.
O=C1NC(Cc2ccc(O)cc2)c2nc3ccc(Cl)cc3c(=O)n2-c2cc3ccccc3cc21 (configuration not stated) was read as KKLEB cytotox -17, Peg3 prom inh 61*, Shn3 inh set2 39, HIF-2a block -39 and CF NFkB inh 23.
Screening COc1ccc(N2C(=O)c3ccc(C(=O)Nc4ccccc4OC)cc3C2=O)cc1 returned KKLEB cytotox -6, Peg3 prom inh 0, Shn3 inh set2 0, HIF-2a block 3, CF NFkB inh -2 and MITF TRPM1 inh 1.
`CCOC(=O)c1c(C)[nH]c(C)c1C(=O)COC(=O)c1ccc([N+](=O)[O-])s1` gave KKLEB cytotox -3, Peg3 prom inh 9, Shn3 inh set2 -7, HIF-2a block -4, CF NFkB inh -2 and MITF TRPM1 inh 76*.
`Fc1ccc(NC(=S)NC2CCN(Cc3ccccc3)CC2)cc1` gave KKLEB cytotox 7, Peg3 prom inh 9, Shn3 inh set2 11, HIF-2a block 2, CF NFkB inh 2 and MITF TRPM1 inh -3.
Screening CC(=O)C1C(=O)CC(C)(O)C(C(C)=O)C1c1ccccc1 (configuration not stated) returned KKLEB cytotox 15, Peg3 prom inh 1, Shn3 inh set2 -2, HIF-2a block 11, CF NFkB inh -14 and MITF TRPM1 inh 8.
Screening Nc1cc2nsnc2cc1Br returned KKLEB cytotox -1, Peg3 prom inh 41, Shn3 inh set2 72, HIF-2a block 24, CF NFkB inh 37 and MITF TRPM1 inh 70*.
